# Source: PubChem BioAssay (Tox21)
# Where “and” joins values, the source holds several entries; their conditions need not be identical. Equal values may be shown once. Results filed as inconclusive are left out. Where a call stands in place of a potency, no number is given. Unmarked numbers belong to inactive results. Calls of active or inactive are those of the source. Unless noted, calls follow the shape of the dose curve; as a rule, active = well fitted curve in the direction sought with a large enough effect in the repeat runs; inconclusive = weak or mixed curves; inactive = no such curve, though single readings can be large; an effect the other way counts as inactive or inconclusive.
# Experiments:
# [1] = qHTS assay to identify small molecule antagonists of the retinoic acid receptor (RAR) signaling pathway (AID 1159552; also: nearly all actives have a fitted effect of over 50% in size; also: potency is read from the fitted curve at half-maximal effect)
# Summary of the method: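 Retinol signaling pathway inhibitors screened in C3RL4 RARE-luciferase reporter cells seeded overnight at 37 C, then compounds added with 1 uM (final) retinol as pathway substrate. After 6 hr at 37 C, luciferase luminescence read after 30 min at room temperature.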
# [2] = qHTS assay to identify small molecule agonists of the retinoic acid receptor (RAR) signaling pathway (AID 1159553)
# Summary of the method: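 C3RL4 RARE-luciferase cells were seeded at 1,000/well and grown overnight at 37 C, then exposed to compounds for 6 hr at 37 C, 5% CO2. Luciferase reagent was added and luminescence was read after 30 min at room temperature.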
# [3] = target: Luciferin 4-monooxygenase (Photinus pyralis) (UniProt P08659); experiment: qHTS assay to identify small molecule inhibitors of firefly luciferase (AID 1224835); also: nearly all actives have a fitted effect of over 25% in size; also: potency is read from the fitted curve at half-maximal effect; as to activity change, negative = inhibition: series mostly up to about 120 µM
# Summary of the method: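 Inhibition of purified Photinus luciferase is measured by luminescence. Substrate levels (D-luciferin, ATP) sit at their KM values. Each compound is tested in a concentration series.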
# [4] = qHTS assay to identify small molecule antagonists of the estrogen related receptor (ERR) signaling pathway (AID 1224819; also: potency is read from the fitted curve at half-maximal effect; nearly all actives have a fitted effect of over 50% in size)
# Summary of the method: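 ERR reporter cell line (NTP) plated at 2,000 cells/well, settled 6 h at 37C/5% CO2, then exposed to LOPAC compounds for 18 h at 37C. One-Glo luciferase luminescence read after 30 min at room temperature.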
# [5] = system: estrogen-related receptor alpha (ERRalpha) with PGC-1alpha coactivator, human; experiment: qHTS assay to identify small molecule antagonists of the estrogen related receptor signaling pathway with the pleiotropic PPARgamma coactivator (PGC) (AID 1224821; calls by dose curve;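 also: series mostly up to about 46 µM; lower luminescence signal means antagonism of PGC/ERR signalling; nearly all actives have a fitted effect of over 50% in size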)
# Summary of the method: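 Cells engineered for PGC/ERR signalling (line from NTP) were plated 6 h at 37 C/5% CO2, then exposed to DMSO-dissolved compound for 18 h at 37 C. Luciferase activity was read by One-Glo luminescence after 30 min at room temperature.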
# [6] = qHTS assay to identify small molecule agonists of the estrogen related receptor signaling pathway with the pleiotropic PPARgamma coactivator (PGC) (AID 1224823)
# Summary of the method: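 PGC/ERR reporter cells were seeded, rested 6 h at 37 C/5% CO2, then exposed to compounds in DMSO by pin transfer for 18 h at 37 C. Luciferase activity was read as luminescence after One-Glo reagent and 30 min at room temperature.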
# [7] = qHTS assay to identify small molecule antagonists of the estrogen related receptor (ERR) signaling pathway from Tox21 library - cell viability counter screen (AID 1224834); also: nearly all actives have a fitted effect of over 30% in size; also: potency is read from the fitted curve at half-maximal effect
# Summary of the method: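 ERR reporter cells, 2,000 per well, rested 6 h, then exposed to compound in DMSO for 17.5 hours at 37 C. Viability read as fluorescence after 30 min with CellTiter-Fluor.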
# Luciferin 4-monooxygenase (Photinus pyralis), sequence (P08659 whole entry, looked up): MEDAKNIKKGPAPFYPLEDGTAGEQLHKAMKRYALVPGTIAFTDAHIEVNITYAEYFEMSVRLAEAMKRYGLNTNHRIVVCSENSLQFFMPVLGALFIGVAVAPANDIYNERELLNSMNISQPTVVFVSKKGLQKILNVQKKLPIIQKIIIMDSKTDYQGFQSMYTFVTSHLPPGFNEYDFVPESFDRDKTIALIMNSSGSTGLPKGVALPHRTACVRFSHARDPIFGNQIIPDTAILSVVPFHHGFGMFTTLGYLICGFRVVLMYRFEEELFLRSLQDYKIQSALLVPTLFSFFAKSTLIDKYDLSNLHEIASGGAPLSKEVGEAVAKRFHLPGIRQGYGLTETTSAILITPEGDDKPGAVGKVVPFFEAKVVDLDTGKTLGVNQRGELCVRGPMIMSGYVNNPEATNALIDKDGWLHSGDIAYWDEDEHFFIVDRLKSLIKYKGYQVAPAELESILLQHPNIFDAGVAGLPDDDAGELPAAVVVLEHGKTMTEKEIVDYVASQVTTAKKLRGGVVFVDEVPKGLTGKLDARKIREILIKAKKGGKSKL
structure (smiles),measurement,setting,value
c1ccc(Nc2cccc3ccccc23)cc1,Potency,[1],inactive
same,Potency,[2],inactive
same,Potency,[3],40.5 µM (active) and 35.6 µM (active)
Oc1ccc(-c2ccc(O)cc2)cc1,Potency,[1],inactive
same,Potency,[2],inactive
same,Potency,[3],40.2 µM (active)
Cc1c(C)n(Cc2ccccc2)c2ccc(C(=O)OCCN(C)C)cc12,Potency,[1],inactive
same,Potency,[2],inactive
same,Potency,[3],27.5 µM (active)
O=C1NCN(c2ccccc2)C12CCN(CCCC(c1ccc(F)cc1)c1ccc(F)cc1)CC2,Potency,[4],23.7 µM (active)
same,outcome,[5],inactive
same,outcome,[6],inactive
CN1CCN(C2Cc3ccccc3Sc3ccc(Cl)cc32)CC1 (stereo unspecified),outcome,[5],inactive
same,outcome,[6],inactive
CCOB(OCC)OCC,Potency,[1],inactive
same,Potency,[7],inactive
same,Potency,[3],inactive
Cc1cccc(C)c1NC(=O)CN1CCN(CCCC(c2ccc(F)cc2)c2ccc(F)cc2)CC1,Potency,[1],26.6 µM (active)
same,Potency,[7],21.1 µM (active)
same,Potency,[3],inactive
CCC(=O)CC(C)CC (stereo unspecified),"activity, negative = inhibition",[1],-2.26% [at 0.349 µM]
same,"viability change, negative = cytotoxic",[7],2.01% [at 0.349 µM]
same,"activity change, negative = inhibition",[3],4.97% [at 0.435 µM]
CCO[Si](C)(C)OCC,Potency,[1],inactive
same,Potency,[7],inactive
same,Potency,[3],inactive
O=CC1CC1,Potency,[1],inactive
same,Potency,[7],inactive
same,Potency,[3],inactive
COC(=O)CC(C)CCC=C(C)C (stereo unspecified),Potency,[1],inactive
same,Potency,[7],inactive
same,Potency,[3],inactive
CCCCCCCCCCCCCCCCCO,"activity, negative = inhibition",[1],-5.96% [at 19 µM]
same,"viability change, negative = cytotoxic",[7],0.981% [at 19 µM]
same,"activity change, negative = inhibition",[3],3.61% [at 23.6 µM]
CCN(CC)CCOc1ccc(C(O)(Cc2ccc(Cl)cc2)c2ccc(C)cc2)cc1 (stereo unspecified),Potency,[1],26.6 µM (active)
same,Potency,[7],33.5 µM (active)
same,Potency,[3],inactive
CC(=O)C=O,Potency,[1],inactive
same,Potency,[7],inactive
same,Potency,[3],inactive
Cc1cnccn1,Potency,[1],inactive
same,Potency,[7],inactive
same,Potency,[3],inactive
Clc1cc(Cl)c(-c2c(Cl)c(Cl)cc(Cl)c2Cl)cc1Cl,Potency,[1],inactive
same,Potency,[7],inactive
same,Potency,[3],inactive
Clc1nc2ccccc2s1,Potency,[1],inactive
same,Potency,[7],inactive
same,Potency,[3],inactive
C/C=C/C(=O)C1=C(C)CCCC1(C)C,Potency,[1],inactive
same,Potency,[7],inactive
same,Potency,[3],inactive
CCNc1nc(NC(C)CC)nc(OC)n1 (stereo unspecified),Potency,[1],inactive
same,Potency,[7],inactive
same,Potency,[3],inactive
CCCCCCCC/C=C/CCCOC(C)=O,Potency,[1],inactive
same,Potency,[7],inactive
same,Potency,[3],inactive
CCCCN(C)C,Potency,[1],inactive
same,Potency,[7],inactive
same,Potency,[3],inactive
C#CC(O)CCC (stereo unspecified),Potency,[1],inactive
same,Potency,[7],inactive
same,Potency,[3],inactive
CCOC(OCC)C(=O)c1ccccc1,Potency,[1],inactive
same,Potency,[7],inactive
same,Potency,[3],inactive
OCCN1CN(CCO)CN(CCO)C1,Potency,[1],inactive
same,Potency,[7],inactive
same,Potency,[3],inactive
CCCCCCCCCCc1ccccc1,Potency,[1],inactive
same,Potency,[7],inactive
same,Potency,[3],inactive
Cc1cc(=O)[nH]c(=O)[nH]1,Potency,[1],inactive
same,Potency,[7],inactive
same,Potency,[3],inactive
CCCCOCC,Potency,[1],inactive
same,Potency,[7],inactive
same,Potency,[3],inactive
CCc1ccc(C)nc1,Potency,[1],inactive
same,Potency,[7],inactive
same,Potency,[3],inactive
CCCCCCCCCCCCN(CCO)CCO,Potency,[1],54.3 µM (active)
same,Potency,[7],68.3 µM (active)
same,Potency,[3],inactive
CCC(C)c1ccccc1 (stereo unspecified),Potency,[1],inactive
same,Potency,[7],inactive
same,Potency,[3],inactive
CC[N+](CC)(CC)Cc1ccccc1,Potency,[1],inactive
same,Potency,[7],inactive
same,Potency,[3],inactive
NC1(c2ccc(-c3nc4ccn5c(=O)[nH]nc5c4cc3-c3ccccc3)cc2)CCC1,Potency,[1],11.9 µM (active)
same,Potency,[7],13.3 µM (active)
same,Potency,[3],inactive
Cc1c(C(=O)O)cccc1[N+](=O)[O-],Potency,[1],inactive
same,Potency,[7],inactive
same,Potency,[3],inactive
CS(C)(=O)=O,Potency,[1],inactive
same,Potency,[7],inactive
same,Potency,[3],inactive
Oc1ccc(-c2ccccc2)c(Cl)c1,Potency,[1],inactive
same,Potency,[7],inactive
same,Potency,[3],39.9 µM (active)
CC(C)=CCCC(C)O (stereo unspecified),Potency,[1],inactive
same,Potency,[7],inactive
same,Potency,[3],inactive
Cc1cc(C)c(C=O)c(C)c1,Potency,[1],inactive
same,Potency,[7],inactive
same,Potency,[3],inactive
CCOC(=O)CN,Potency,[1],inactive
same,Potency,[7],inactive
same,Potency,[3],inactive
CC(=O)OC(OC(C)=O)c1ccc([N+](=O)[O-])o1,Potency,[1],27.8 µM (active)
same,Potency,[7],62.2 µM (active)
same,Potency,[3],inactive
CCCCCCCC(=O)OCC,Potency,[1],inactive
same,Potency,[7],inactive
same,Potency,[3],inactive
c1ccc(Sc2ccccc2)cc1,Potency,[1],inactive
same,Potency,[7],inactive
same,Potency,[3],inactive
CCc1cccc(CC)c1N(COC)C(=O)CS(=O)(=O)O,Potency,[1],inactive
same,Potency,[7],inactive
same,Potency,[3],inactive
Cc1cncc(C)c1,Potency,[1],inactive
same,Potency,[7],inactive
same,Potency,[3],inactive
O=c1cccc[nH]1,Potency,[1],inactive
same,Potency,[7],inactive
same,Potency,[3],inactive
CC(C)C(=O)OCc1ccccc1,Potency,[1],inactive
same,Potency,[7],inactive
same,Potency,[3],inactive
CCCC(C)CCC(C)=O (stereo unspecified),Potency,[1],inactive
same,Potency,[7],inactive
same,Potency,[3],inactive
CCCCCCCOC(=O)c1ccccc1C(=O)OCCCCCCC,Potency,[1],inactive
same,Potency,[7],inactive
same,Potency,[3],inactive
COc1cccc(O)c1,Potency,[1],inactive
same,Potency,[7],inactive
same,Potency,[3],inactive
O=C(Nc1ccc(Cl)c(Cl)c1)c1cc(Cl)cc(Cl)c1O,Potency,[1],inactive
same,Potency,[7],3.06 µM (active)
same,Potency,[3],3.99 µM (active)
